Bioassay records deposited in PubChem by several laboratories.
This is a sample that favours compounds with a hit; in the whole collection about 3.3% have one here.
PfM18AAP inh-1: PfM18AAP inhibitors, malaria aminopeptidase, primary screen, biochemical, QFRET, recombinant enzyme. M18 aspartyl aminopeptidase (Plasmodium falciparum 3D7). H-Glu-NHMec fluorogenic cleavage. inhibition, % at 7.35 µM. hit rate 1.2% among 290,000. AID 1822, 2009;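 active = inhibition above the campaign mean inhibition over all tested compounds plus 3 SD, cut at about 28% in these data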;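 note: 0% = plate median of test compound wells and 100% = 2 mM ZnCl2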
MBD2 inh: inhibitors of MBD2 binding to methylated DNA, primary screen, biochemical, TR-FRET, DNA-binding domain, human | MBD2 binding to methylated oligonucleotide | inhibition, % at 4.4 µM | hit rate 0.31% among 370,000 | AID 686964, 2013; in the data active = inhibition above about 13%
PRMT1 FP inh: PRMT1 methyltransferase inhibitors, primary screen, biochemical, fluorescence polarization; recombinant PRMT1, activity-based probe fluorescence polarization; inhibition, % at 2.79 µM; hit rate 1.3% among 370,000; AID 652257, 2013;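 active = inhibition above about 21% made by adding two undisclosed values, limit read from the data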
Target sequence (Q99873 whole entry, looked up): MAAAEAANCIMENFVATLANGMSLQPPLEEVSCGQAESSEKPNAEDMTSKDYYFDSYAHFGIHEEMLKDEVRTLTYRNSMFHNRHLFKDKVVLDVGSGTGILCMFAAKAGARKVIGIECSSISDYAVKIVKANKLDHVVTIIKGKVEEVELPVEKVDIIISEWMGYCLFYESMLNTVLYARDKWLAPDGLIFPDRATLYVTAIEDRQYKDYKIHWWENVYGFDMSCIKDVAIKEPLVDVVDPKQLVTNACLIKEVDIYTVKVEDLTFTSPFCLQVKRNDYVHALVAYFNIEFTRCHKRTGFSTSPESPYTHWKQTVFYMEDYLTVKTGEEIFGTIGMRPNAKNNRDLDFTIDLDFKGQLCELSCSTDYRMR
PfG6PD inh: PfG6PD enzyme inhibitors, primary screen, biochemical, fluorescence intensity, uHTS. glucose-6-phosphate dehydrogenase-6-phosphogluconolactonase (Plasmodium falciparum 3D7). PfGluPho enzyme, NADPH resazurin-diaphorase fluorescence. inhibition, % at 20 µM. hit rate 0.78% among 350,000;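 active = inhibition reaching at least a set limit at 20 µM in the primary screen, cut at about 59% in these data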;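 note: 0% = DMSO wells with substrate and 100% = DMSO wells lacking glucose-6-phosphate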
UHRF1 binding: UHRF1 methylated DNA binding inhibitors, primary screen, counter-screen for MBD2 inhibitor project, biochemical, TR-FRET, human UHRF1, single concentration. AID 687016, 2013. inhibition, % at 4.4 µM. UHRF1 binding to methylated oligo. E3 ubiquitin-protein ligase UHRF1 (Homo sapiens), Q96T88. hit rate 0.75% among 370,000; in the data active = inhibition above about 21%;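 note: UHRF1 SRA domain binding a hemimethylated CpG hairpin DNA probe; 0% = median of test compound wells and 100% = reference inhibitor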
PfM18AAP inh-2: PfM18AAP inhibitors, malaria aminopeptidase, confirmation, biochemical, QFRET, recombinant enzyme, triplicate; shares compounds with PfM18AAP inh-1; H-Glu-NHMec fluorogenic cleavage; inhibition, % at 7.35 µM; hit rate 28% among 2,400;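 active = mean inhibition over replicate wells above the hit cutoff set for the earlier primary screen, cut at about 29% in these data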;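 note: 0% = median of test compound wells and 100% = 2 mM ZnCl2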
CTSL1 counter: cathepsin L1 inhibitors, retest, confirmation, counter-screen for PFM18AAP inhibitor project, biochemical, QFRET, triplicate; inhibition, % at 5.96 µM; shares compounds with PfM18AAP inh-1; purified cathepsin L1, Z-Leu-Arg-MCA fluorescence; AID 2178, 2009; 2,400 tested, under 10 active;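 active = average inhibition across replicates above the hit cutoff set in the earlier primary screen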;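 note: 0% = median of test compound wells and 100% = Z-Phe-Ala-diazomethylketone 1 µM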
Target sequence (P07711 whole entry, looked up): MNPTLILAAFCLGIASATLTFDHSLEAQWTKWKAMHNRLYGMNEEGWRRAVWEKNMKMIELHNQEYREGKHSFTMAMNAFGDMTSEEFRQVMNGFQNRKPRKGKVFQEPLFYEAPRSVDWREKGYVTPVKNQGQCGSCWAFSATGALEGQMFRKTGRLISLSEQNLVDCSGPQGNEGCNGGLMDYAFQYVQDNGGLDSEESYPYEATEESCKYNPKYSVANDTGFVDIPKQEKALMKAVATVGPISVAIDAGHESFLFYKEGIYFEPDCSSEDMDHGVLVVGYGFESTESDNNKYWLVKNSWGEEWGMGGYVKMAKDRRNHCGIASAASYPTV
PfG6PD confirm: PfG6PD inhibitors, hit retest, confirmation, biochemical, fluorescence intensity, single concentration; shares compounds with PfG6PD inh; recombinant PfGluPho, NADPH-diaphorase-resazurin fluorescence; inhibition, % at 20 µM; hit rate 34% among 2,400; AID 504753, 2011;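 active = inhibition of at least 50% at 20 µM in any single replicate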;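 note: 0% = DMSO with substrate and 100% = DMSO lacking glucose-6-phosphate substrate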
Diaphorase 10uM: diaphorase inhibitors and chemical oxidizers, confirmation, counter-screen for P. falciparum G6PD inhibitor project, biochemical, fluorescence intensity, 10 µM NADPH; hit rate 39% among 820; AID 504862, 2011; shares compounds with PfG6PD inh; inhibition, % at 20 µM; diaphorase-coupled resazurin reduction, NADPH 10 uM;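 active = average inhibition reaching 50% or more with the compound at 20 µM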;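 note: resorufin red fluorescence formed as diaphorase reduces resazurin using NADPH; 0% = DMSO with enzyme and 100% = DMSO without enzyme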
Diaph ctr 30uM: diaphorase inhibitors and chemical oxidizers, confirmation, counter-screen for P. falciparum G6PD inhibitor project, biochemical, fluorescence intensity, 30 µM NADPH | AID 504863, 2011 | Diaphorase/resazurin coupled assay, resorufin fluorescence | inhibition, % at 20 µM | shares compounds with PfG6PD inh | hit rate 29% among 820;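 active = inhibition averaging 50% or more, tested at 20 µM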;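 note: 0% = DMSO with enzyme and 100% = DMSO wells lacking diaphorase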
PRMT1 confirm: PRMT1 methyltransferase inhibitors, confirmation, biochemical, fluorescence polarization, triplicate; inhibition, % at 2.79 µM; hit rate 42% among 3,300; recombinant His-PRMT1, activity-based probe fluorescence polarization; shares compounds with PRMT1 FP inh;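 active = mean inhibition across replicates above the hit cutoff derived for the earlier primary screen, cut at about 22% in these data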
Starred values were filed as active, the others as inactive; . = no result shown.

SMILES	PfM18AAP inh-1	MBD2 inh	PRMT1 FP inh	PfG6PD inh	UHRF1 binding	PfM18AAP inh-2	CTSL1 counter	PfG6PD confirm	PRMT1 confirm	others
COC(=O)c1nc(NNC(=O)c2ccccc2)sc1-c1ccccc1	46.2*	0.6	42.9*	28.7	0.6	10.5	-1.7	.	5.3
Cc1cc(C)nc(SCCc2ccncc2)n1	49.5*	-1.1	29.6*	41.7	-5.8	-8.3	-3.4	.	11.2
COC(=O)C1=C(C)N(C)C(=NCc2cccc(C(F)(F)F)c2)NC1c1ccc(Cl)cc1 (stereo not drawn)	.	-2.7	-3.2	.	0.7	.	.	.	.
O=C1C=C(NNC(=O)c2cccnc2)CC(c2ccco2)C1 (stereo not drawn)	35.2*	-7.2	41.6*	-1.6	-0.7	-28.9	9.4	.	2.2
Oc1ccc(C(=S)N2CCN(Cc3ccccc3)CC2)cc1	53.6*	-1.4	38.3*	53.6	0.0	-17.9	1.0	.	53.9*
CCN(CC)C(=O)[C@H]1C[C@H](CC(=O)NC/C=C(\C)CCC=C(C)C)C(=O)N2CCc3c([nH]c4cc(-c5ccco5)ccc34)[C@]12C	.	0.2	14.7	33.6	-0.1	.	.	.	.
CC(C)=CCC/C(C)=C/CNCC(=O)N1c2ccccc2[C@]2(C)C[C@@H]3C(=O)N(C/C=C(\C)CCC=C(C)C)CC(=O)N3[C@H]12	.	3.7	2.2	.	-0.8	.	.	.	.
CCc1nnc(N/N=C\c2ccc(OC(C)=O)c(OC)c2)n1N	17.7	1.9	-0.8	33.1	3.1	.	.	.	.
COc1ccc(C(=O)Nc2ccc(S(=O)(=O)Nc3nccc(C)n3)cc2)cc1[N+](=O)[O-]	-2.4	8.6	-0.3	2.4	0.2	.	.	.	.
COc1cc(OC)c(C2CC(=O)N3CN(c4ccccc4)CSC3=C2C#N)cc1OC (stereo not drawn)	38.7*	-1.9	51.9*	80.9*	-8.5	19.2	2.8	58.5*	26.4*	Diaphorase 10uM=-5.0;Diaph ctr 30uM=-2.9
CC(C)CCNC(=O)CN(Cc1ccco1)C(=O)CCC(=O)Nc1nccs1	-1.5	-3.8	-3.8	15.3	0.3	.	.	.	.
O=C1CSC(=S)N1N=Cc1cccc2ccccc12	.	-1.8	19.3	7.2	-3.6	.	.	.	.
O=C(COC(=O)Cc1ccc(F)cc1)NC(=O)c1ccccc1	.	1.0	-2.2	-1.7	-0.1	.	.	.	.
OCCN1CCN(C(=S)c2ccc(Cl)c(Cl)c2)CC1	49.2*	-1.8	78.0*	64.2*	-2.9	4.5	-4.6	53.3*	77.8*	Diaphorase 10uM=-12.6;Diaph ctr 30uM=-1.4
CCN1C(=O)CC(N2CCC(c3nc4ccccc4[nH]3)CC2)C1=O (stereo not drawn)	8.1	-4.7	-4.3	-2.3	3.3	.	.	.	.
C=CCN=c1scc(-c2ccco2)n1/N=C/c1ccc(O)c(O)c1O	44.8*	-5.2	28.6*	73.5*	-0.2	3.7	-1.5	48.2*	31.3*	Diaphorase 10uM=-2.4;Diaph ctr 30uM=14.7
NS(=O)(=O)c1ccc(NC(=S)NC2CCCC2)cc1	45.9*	-1.2	34.3*	8.5	10.7	7.3	-4.3	.	19.5
CCCCc1c(-c2ccc(OC)cc2)ncn1CCc1ccccc1OC	.	-3.2	-0.4	.	-3.7	.	.	.	.
Cc1ccc(C(=S)N2CCN(Cc3ccccc3)CC2)s1	35.2*	6.9	42.1*	55.9	-0.9	14.2	5.2	.	52.9*
CC(C)N(C(=O)COC(=O)CNS(=O)(=O)c1ccccc1F)c1ccccc1	4.1	1.9	-1.6	-3.7	0.2	.	.	.	.
CCN1CCc2c(sc(NC(=S)NC(=O)c3ccccc3)c2C#N)C1	38.1*	6.3	73.3*	47.0	5.5	-28.8	2.0	.	11.9
O=S(=O)(Nc1ccc(Cl)cc1)c1ccc(N2CCOCC2)c(NC(=S)NCCN2CCOCC2)c1	44.7*	2.3	49.5*	69.2*	-2.6	9.8	-1.6	63.1*	73.5*	Diaphorase 10uM=-11.3;Diaph ctr 30uM=-2.2
S=C(c1ccc(Br)cc1)N1CCN(Cc2ccccc2)CC1	42.5*	5.6	63.7*	59.7*	2.7	-1.2	-0.8	46.7	76.5*
Cc1cc2c(s1)c1cnn(Cc3ccc(F)cc3F)c(=O)c1n2C	.	1.4	-2.0	.	-0.3	.	.	.	.
O=C(COC(=O)c1cnccn1)c1ccc([N+](=O)[O-])cc1	39.8*	-3.0	46.8*	78.8*	-0.5	-0.4	-0.1	67.5*	59.8*	Diaphorase 10uM=7.2;Diaph ctr 30uM=-17.4
SMILES	PfM18AAP inh-1	MBD2 inh	PRMT1 FP inh	PfG6PD inh	UHRF1 binding	PfM18AAP inh-2	CTSL1 counter	PfG6PD confirm	PRMT1 confirm	others
C=Cn1c(C(=O)O)ccc1-c1ccc(CC)cc1	-8.2	3.3	0.2	-29.4	15.9	.	.	.	.
c1cc2c(cc1NC1CCCCCC1)OCO2	53.1*	-0.2	34.7*	62.4*	-2.7	27.8	-2.4	60.6*	31.8*	Diaphorase 10uM=2.2;Diaph ctr 30uM=-2.4
O=C1NC(=S)CN1c1ccccc1	41.6*	-4.3	65.3*	43.4	-1.5	13.5	-3.8	.	59.6*
CCOc1ccc(C(=O)Nc2ccc(NC(=O)c3ccccc3)c(C)c2)cc1[N+](=O)[O-]	-11.2	0.9	-6.0	-3.0	-1.7	.	.	.	.
COC(=O)[C@]12C[C@H](CC(=O)NCc3ccc(C)o3)C(=O)N(CCC3=CCCCC3)C1=C[C@H](C1CCCC1)O[C@@H]2C	.	0.6	10.4	.	2.1	.	.	.	.
C[C@@H]1CN([C@H](C)CO)C(=O)CCCn2cc(nn2)CO[C@H]1CN(C)S(=O)(=O)c1ccc(Cl)cc1	.	2.5	1.9	.	19.2	.	.	.	.
CC(C)OCCCNC(=S)Nc1ccc(S(N)(=O)=O)cc1	48.9*	-3.4	40.1*	60.7*	1.8	11.4	-2.2	43.9	58.5*
CS(=O)(=O)c1ccc2nc(NC(=O)c3ccccc3)sc2c1	1.1	-2.2	4.5	18.0	-1.0	.	.	.	.
COc1cc(OC)cc(C(=O)NCC(=O)N2CCN(c3ccc(O)cc3)CC2)c1	35.6*	5.8	25.2*	59.8*	1.4	-24.6	-3.0	42.5	1.1
